Source: PubChem (National Center for Advancing Translational Sciences (NCATS))
TGFb SMAD3 inh: inhibitors of TGF-b signaling; HepG2 CAGA-GFP TGF-b/SMAD3 reporter, GFP fluorescence, 18 h; TGF-beta stimulated, 500 pg/mL final; Potency, µM (doses to about 46.1 µM), inactives show at the top dose activity, negative = inhibition, usual class: inhibitors; 410,000 tested, 1.2% active; AID 588855; further: potency means the concentration at half of the fitted maximal effect; on the % scale 0 is the no-effect control and ±100 the full control effect; nearly all actives have a fitted effect of over 65% in size
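GFP signal (ex488/em500-530) from TGF-beta-stimulated HEPG2 CAGA-GFP cells, 500 pg/mL final, 18 h at 37 degrees C in DMEM plus 1% FBS, normalized to unstimulated and DMSO-stimulated controls.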
TDP1 block: TDP1 (human) enzyme inhibition; Q9NUW8; recombinant TDP1, AlphaScreen DNA substrate cleavage; Potency, µM (doses to about 130 µM), for the others: top-dose activity change, negative = inhibition, usual class: inhibitors; 350,000 tested, 0.28% active; AID 485290; further: potency means the concentration at half of the fitted maximal effect; on the % scale 0 is the no-effect control and ±100 the full control effect; nearly all actives have a fitted effect of over 40% in size
Target sequence (Q9NUW8 whole entry, looked up): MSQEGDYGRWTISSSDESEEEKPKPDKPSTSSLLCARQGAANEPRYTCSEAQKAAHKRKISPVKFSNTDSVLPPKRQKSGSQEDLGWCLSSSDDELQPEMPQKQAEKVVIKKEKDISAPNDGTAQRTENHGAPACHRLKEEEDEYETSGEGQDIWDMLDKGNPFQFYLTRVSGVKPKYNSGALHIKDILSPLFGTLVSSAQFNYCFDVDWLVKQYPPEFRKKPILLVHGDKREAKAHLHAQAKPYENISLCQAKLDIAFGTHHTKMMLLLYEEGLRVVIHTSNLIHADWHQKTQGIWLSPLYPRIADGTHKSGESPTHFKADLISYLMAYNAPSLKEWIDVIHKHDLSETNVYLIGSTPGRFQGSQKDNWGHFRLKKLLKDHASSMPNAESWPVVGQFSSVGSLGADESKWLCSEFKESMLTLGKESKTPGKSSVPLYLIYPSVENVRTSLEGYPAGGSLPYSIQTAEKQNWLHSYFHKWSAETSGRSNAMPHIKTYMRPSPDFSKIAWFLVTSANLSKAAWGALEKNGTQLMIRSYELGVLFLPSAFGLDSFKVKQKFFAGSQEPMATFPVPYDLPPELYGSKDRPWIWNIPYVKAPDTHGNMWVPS
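Compounds were preincubated with Tdp1 (1 nM final) for 15 min at room temperature before substrate (15 nM final) started a 5 min reaction; beads (10 ug/ml final) were then added for 10 min before AlphaScreen detection.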
DT40 TDP1 no CPT: qHTS for Inhibitors of human tyrosyl-DNA phosphodiesterase 1 (TDP1): qHTS in cells in absence of CPT. DT40 Tdp1-/- hTDP1 cells, no CPT, ATP luminescence, 48 h. Potency, µM (highest dose often 46.2 µM), for inactives: at the highest dose activity change, negative = growth inhibition, usual class: inhibitors. 420,000 tested, 15% active; further: potency means the concentration at half of the fitted maximal effect; on the % scale 0 is the no-effect control and ±100 the full control effect; nearly all actives have a fitted effect of over 55% in size
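DT40 Tdp1-/-;hTDP1 cells, no CPT (DMSO vehicle only), 400 cells/well; compounds pin-transferred; ≥48 hr, 37 °C; CellTiter-Glo 30 min RT dark, luminescence read.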
IL-1B inflam inh: inflammasome signaling inhibition, IL-1 beta readout | THP-1 LPS/ATP IL-1B secretion, AlphaLISA, 16 h; stronger effect = lower value | activity change, % at 57.5 µM | 360,000 tested, 4.7% active | AID 743279; in the data active means activity change below about -50%; inconclusive means mostly about -30% to -49%; further: on the % scale 0 is the no-effect control and ±100 the full control effect
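THP-1 cells pretreated 1 hr with compounds (up to 57.5 uM final), then stimulated with LPS (250 ng/mL final) plus ATP (1.25 mM final); secreted IL-1B measured by AlphaLISA after 16 hr, decreased signal indicating inhibition.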
DT40 TDP1 CPT: growth inhibition of DT40 Tdp1-/-;hTDP1 cells with camptothecin (screen for TDP1 inhibitors); Potency, µM (highest dose often 46.2 µM), inactives show top-dose activity change, negative = growth inhibition, actives largely listed as inhibitors; chicken DT40 Tdp1-/-;hTDP1 cells + 20 nM CPT, ATP luminescence, 48 h; 420,000 tested, 12% active; further: potency means the concentration at half of the fitted maximal effect; on the % scale 0 is the no-effect control and ±100 the full control effect; nearly all actives have a fitted effect of over 55% in size
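Chicken DT40 Tdp1-/- cells stably complemented with human TDP1 were seeded at 400 cells/well in medium containing 20 nM camptothecin, exposed to pin-transferred compounds, and grown at 37 °C for at least 48 hr. Viability was read as ATP luminescence.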
HepG2 tox: HepG2 cytotoxicity, counter-screen for TGF-b inhibitors; AID 588856; Potency, µM (doses to about 46.1 µM), for the others: top-dose activity change, negative = cytotoxicity, hits mostly cytotoxic; HepG2 CAGA-GFP viability, ATP luminescence, 18 h; 410,000 tested, 0.76% active; further: potency means the concentration at half of the fitted maximal effect
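CellTiter-Glo luminescence gave cytotoxicity after 18 hours at 37 degrees C. The cells were HepG2 CAGA-GFP in 1% FBS DMEM, stimulated with 500 pg/mL TGF-beta after compound addition. %Activity was normalised to no-cell wells (complete cell-killing) and DMSO (no toxicity), and curves were fitted and classified.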
* = called active by the depositor; i = inactive; u = inconclusive; x = no result given; ! = a repeat was not active; [ ] = another dose, or the depositor's remark. Most compounds without a hit are left out; they make up all but 18% or so of the library. Unless noted, the call rests on the fitted dose curve; in most records, active means well fitted curve in the direction sought with a large enough effect; inconclusive means small, poorly fitted or top-dose-only effect, or another doubt; inactive means no such curve, though single readings can be large; an effect the other way counts as inactive or inconclusive.

SMILES	TGFb SMAD3 inh	TDP1 block	DT40 TDP1 no CPT	IL-1B inflam inh	DT40 TDP1 CPT	HepG2 tox
Cc1ccccc1CS(=O)(=O)CCC(=O)NCCCN1CCN(c2ccccc2F)CC1	17%	5%	u	-5	u	1%
Cc1cccc(N2CCN(CCCNc3ncnc4onc(-c5ccc(Cl)cc5)c34)CC2C)c1 (stereo not drawn)	-16%	4%	21µM*	x	u	-14%
O=C(NC1CCCC1)C(c1ccccn1)N(Cc1ccc(F)cc1)C(=O)c1csnn1 (stereo not drawn)	-1%	5%[0.0935 µM]	0%	4	6%	-8%
COC(=O)C1CN(C(=O)C(C)Oc2ccc(C)c(C)c2)c2ccccc2O1 (stereo not drawn)	-22%	x	-21%	0	2%	-15%
O=S1(=O)CCO[C@H]2CCCC[C@@H]2N1Cc1ccccc1	-9%	x	u	x	u	-24%
Nc1ncc(-c2ccccc2)n1CC1CCCO1 (stereo not drawn)	u	11%	18µM*	-26	u	-16%
COc1ccc(N2CCN(C(=O)CCc3c[nH]c4ccccc34)CC2)cc1	-7%	1%	u	16	-10%	-6%
O=C(CN1CCC(n2nnc3cc(F)ccc32)CC1)NC1CC1	-1%	2%	-3%	2	12%	-10%
CC1=C(C)CS(=O)N(c2ccc(S(N)(=O)=O)cc2)C1 (stereo not drawn)	-5%	0%	23µM*	-93*	13µM*	-37%
Cc1ccccc1OCCn1cc(C(=S)N2CCCC2)c2ccccc21	-2%	x	u	-6	u	-11%
CCOC(=O)c1c(NC(=O)/C=C/C(=O)O)sc(C)c1-c1ccc(F)cc1	u	x	u	-101*	u	-62%
CC1(C(=O)NS(=O)(=O)c2cccc(Cl)c2)CCN1C(=O)CCc1ccccc1 (stereo not drawn)	-24%	x	-12%	-3	u	-15%
Cc1ccc(C(=O)Nc2ccc3ncccc3c2)cc1	0%	x	u	u	-29%	-16%
CC1CC(C)CN(CCCNS(=O)(=O)c2cc(Br)cc3c2N(C(=O)C2CC2)CC3)C1 (stereo not drawn)	11%	1%	-11%	-13	8%	4µM*
Cc1cc(C)cc(OCCCOc2cccc3cccnc23)c1	u	-2%	16µM*	0	29µM*	-74%
CCN(CC(=O)Nc1ccc2c(c1)OCCO2)C(=O)c1ccc(C(F)(F)F)cc1	-5%	1%	-2%	-2	7%	2%
N#CC1=C(N)N(c2ccccc2)C(c2cccc([N+](=O)[O-])c2)C1(C#N)C#N (stereo not drawn)	7%	7%	16µM*	-21	u	4%
CCOC(=O)c1cccc(NS(=O)(=O)c2cc(Br)cc3c2N(C(=O)C2CC2)CC3)c1	u	6%	23µM*	x	u	-6%
CC(C)(C)c1ccc(NC(=O)N2CCCN(c3c(Cl)cncc3Cl)CC2)cc1	-3%	0%	7.3µM*	-65*	16µM*	-36%
COc1ccc(C2=Nn3c(nnc3-c3ccc(OC)c(OC)c3)SC2)cc1	x	3%	x	x	x	x
S=C1NC[C@H](CC2CCCCC2)N1CCc1cccc2ccccc12	u	-8%	u	21	u	-32%
COc1ccc(C(=O)N(Cc2cc3cccc(C)c3nc2N(C)C)CC2CCCO2)cc1 (stereo not drawn)	x	x	-4%	x	-3%[9.04 µM]	x
O=C(NCc1ccccc1)C1CCC1	-15%	3%	1%	66	1%	-20%
COC(=O)c1c(-c2cccs2)csc1NC(=O)COc1ccccc1	x	-13%	21µM*	x	16µM*	0%
O=C(Nc1ccccc1C(=O)NC1CCCCC1)c1ccccc1	14%	-2%	u	-21	u	-2%
SMILES	TGFb SMAD3 inh	TDP1 block	DT40 TDP1 no CPT	IL-1B inflam inh	DT40 TDP1 CPT	HepG2 tox
CN(C)c1ccc(/C=C/c2ccnc3ccccc23)cc1N	-2%	x	2.5µM*	x	2.8µM*	-26%
Cc1ccc(NC(=S)Nc2ccccn2)c(C)c1	u	4%	5.2µM*	-11	3.7µM*	-2%
CCn1nc(C)c(C2C(C#N)=C(N)Oc3n[nH]c(C)c32)c1C (stereo not drawn)	-11%	5%	-23%	-5	3%	4%
CCN(CC)c1ccc(/C=N/NC(=S)NC)c(O)c1	u	5%	0.52µM*	91	0.73µM*	-36%
COc1ccc(C(=O)Nn2c(SCC(=O)N3CCC(C)CC3)nc3ccccc3c2=O)cc1	-1%	1%	-21%	-53*	-17%	-36%
CC(=O)c1cccc(NC(=O)c2ccc(-n3cncn3)c3ccoc23)c1	2%	x	u	-15	u	-4%
FC(F)(F)c1cccc(NC(=S)NNC(=S)Nc2cccc(C(F)(F)F)c2)c1	x	5%	x	x	x	x
OCCN1CCN(CCOc2ccccc2-c2ccccc2)CC1	-23%	5%	u	-26	u	-2%
COc1ccc(/C=C2\SC(=S)N(CCC(=O)NC3CCCC3)C2=O)cc1OC	-7%	x	16µM*	-10	u	-40%
O=C(N/N=C\c1c(O)ccc2ccccc12)c1ccc(Cn2cccn2)o1	49%	6%	5.8µM*	74	5.8µM*	-26%
COc1cccc(C=O)c1OCCCOc1cccc2cccnc12	u	3%	21µM*	14	u	-48%
CCOC(=O)c1cc(C#N)c(C)nc1N(CC)CC	24%	-7%	-5%	9	15%	-1%
O=C(c1ccccc1O)N1N=C(C(F)(F)F)CC1(O)c1ccc([N+](=O)[O-])cc1 (stereo not drawn)	u	8%	u	23	-24%	-34%
COc1ccc(OCC(=O)O/N=C(\N)Cc2ccc(Cl)cc2)cc1	2%	x	-5%	0	-15%	-18%
Cc1cccc(Cn2c(=O)n(Cc3ccccc3)c(=O)c3c2c2cc(C)ccc2n3C)c1	-1%	6%	-19%	x	-5%	6%
CCOC(=O)c1c(C)oc2nc(C)nc(NCc3ccccc3Cl)c12	6%	4%	u	x	16µM*	3%
CCCn1c(SCC(=O)N2c3ccccc3CCc3ccccc32)nc2c1c(=O)n(C)c(=O)n2C	-4%	2%	u	14	-26%	-2%
